Inconclusive results are not listed. Calls of active or inactive are those of the source. The call rests on the fitted dose curve; in most records, active means well fitted cell-killing curve with a large enough effect in the repeat runs; inconclusive means weak or mixed curves, or effect the other way; inactive means flat fitted curve, though single readings scatter.
On the % scale 0 is the no-effect control and ±100 the full control effect; potency means the concentration at half of the fitted maximal effect.

The experiment in a line: qHTS assay to identify small molecule antagonists of the estrogen receptor alpha (ER-alpha) signaling pathway using the BG1 cell line in the presence of 0.1 nM 17-beta-estradiol - cell viability counter screen (AID 1259241). Further: nearly all actives have a fitted effect of over 40% in size. The settings on record: VM7Luc4E2 (BG1) viability, CellTiter-Fluor protease, 22 h, 0.1 nM estradiol agonist added; series mostly up to 92.4 µM; activity change, negative = cytotoxicity: at the top concentration. From the text: National Center for Advancing Translational Sciences [NCATS]
NIH Chemical Genomics Center [NCGC]
U.S. Environmental Protection Agency [EPA]
National Institutes of Environmental Health Sciences [NIEHS]
National Toxicology Program [NTP]
U.S. Food and Drug Administration [FDA]
Estrogen receptor (ER), a member of the nuclear hormone receptor plays an important role in development, metabolic homeostasis and reproduction. Two subtypes of ER, ER-alpha and ER-beta, have similar expression patterns with some uniqueness in both types. Endocrine disrupting chemicals (EDCs) and their interactions with steroid hormone receptors like ER causes disruption of normal endocrine function. Therefore, it is important to understand the effect of environmental chemicals in ER signaling pathway. For identifying ER antagonists, VM7Luc4E2 cell line was used to screen against Tox21 compound libraries.
VM7Luc4E2 cell line (provided by Denison MS, University of California) endogenously express full-length ER-alpha and is stably transfected with a plasmid containing four estrogen responsive elements (ERE) upstream of a luciferase reporter gene. The current screening for identification of ER-alpha inhibitors against Tox21 compound libraries used lower concentration (0.1 nM) of 17beta-Estradiol as a stimulator. The cytotoxicity of the Tox21 compound libraries against VM7Luc4E2 cell line was tested by measuring live-cell protease activity using CellTiter-Fluor assay in the same wells.
Tox21 Assay Protocol Summary:
VM7Luc4E2 cells were cultured in phenol red free assay medium containing 10% charcoal stripped FBS for 5 days prior to the assay. The cells were dispensed at 4,000 cells/well in 4 uL of assay medium into white wall/solid-bottom 1536-well plates (Corning Life Sciences, Corning, NY) using a Multidrop Combi (ThermoFisher Scientific, Waltham, MA) dispenser. After the assay plates were incubated at 37C and 5% CO2 for 24 hr, 23 nL of compounds dissolved in DMSO, positive controls or DMSO only was transferred to the assay plates by a Pintool station (Kalypsys, San Diego, CA). The transfer of compounds was followed by the addition of 1 uL of 0.1 nM (final concentration) agonist (17beta-Estradiol)/assay medium using a Flying Reagent Dispenser (FRD, Aurora Discovery, San Diego, CA). The plates were incubated at 37C and 5% CO2 for 22 hr. For cytotoxicity assay, 1 uL of CellTiter-Fluor reagent (Promega Corporation, Madison, WI) was added to each well using the FRD and after 30 min incubation at 37C and 5% CO2, The fluorescence intensity was measured using ViewLux plate reader (PerkinElmer, Shelton, CT).
On the technique in general: Quantitative high-throughput screening tests each substance at several concentrations.
On to `c1cc[nH]c1`, for which the “activity change, negative = cytotoxicity” value is -4.8% (inactive).

`CCNc1nc(NC(C)CC)nc(OC)n1` (stereo not given): the “activity change, negative = cytotoxicity” value is 10.1% (inactive).

As to `CC(O)C#CC(C)O` (stereo not given), the “activity change, negative = cytotoxicity” value is -3.61% (inactive).

As to `C/C=C/C(=O)Oc1c(CCCCCC(C)C)cc([N+](=O)[O-])cc1[N+](=O)[O-]`, the Potency was 27.3 µM (active).

Take `ClC/C=C\CCl`: the “activity change, negative = cytotoxicity” value was 11.9% (inactive).

On to `CCCCCCOc1ccc(O)cc1`, for which the “activity change, negative = cytotoxicity” value is -11.9% (inactive).

Turning to `CC(C)c1ccccc1N`, the “activity change, negative = cytotoxicity” value is 2.19% (inactive).

In the case of `CCCCCCCCCCCCCCCC`, the “activity change, negative = cytotoxicity” value is -3.12% (inactive).

As to `O=Cc1ccc(F)cc1`, the “activity change, negative = cytotoxicity” value is 0.874% (inactive).

Consider `CCOCN(C(=O)CS(=O)(=O)O)c1c(C)cccc1CC`, for which the “activity change, negative = cytotoxicity” value was -9.46% (inactive).

For the molecule `COc1cc(C(=O)NS(=O)(=O)c2ccccc2C)ccc1Cc1cn(C)c2ccc(NC(=O)OC3CCCC3)cc12`, the “activity change, negative = cytotoxicity” value was -4.95% [at 42.5 µM] (inactive).

For the molecule `CC(C)N=C(N)/N=C(\N)Nc1ccc(Cl)cc1`, the “activity change, negative = cytotoxicity” value is -4.46% [at 42.5 µM] (inactive).

Consider `Clc1ccc(C(c2ccccc2Cl)C(Cl)Cl)cc1` (stereo not given), for which the Potency result is “inactive”.

Regarding `OCCCc1cccnc1`, the “activity change, negative = cytotoxicity” value is 0.271% (inactive).

As to `Clc1cc(Cl)c(-c2c(Cl)c(Cl)cc(Cl)c2Cl)cc1Cl`, the “activity change, negative = cytotoxicity” value was 2.5% [at 42.5 µM] (inactive).

Take `C[C@H]1O[C@@H](O[C@H]2[C@@H](O)C[C@H](O[C@H]3[C@@H](O)C[C@H](O[C@H]4CC[C@@]5(C)[C@H](CC[C@@H]6[C@@H]5C[C@@H](O)[C@]5(C)[C@@H](C7=CC(=O)OC7)CC[C@]65O)C4)O[C@@H]3C)O[C@@H]2C)C[C@H](O)[C@@H]1O`: the Potency entry is “inactive”.

Take `CCCCCCCCC(C)=O`: the “activity change, negative = cytotoxicity” value is 0.331% (inactive).

With `O=c1cccc[nH]1`, the “activity change, negative = cytotoxicity” value is 3.67% (inactive).

With `CO[C@H]1C=CO[C@@]2(C)Oc3c(C)c(O)c4c(O)c(cc(O)c4c3C2=O)NC(=O)/C(C)=C\C=C/[C@H](C)[C@H](O)[C@@H](C)[C@@H](O)[C@@H](C)[C@H](OC(C)=O)[C@@H]1C`, the Potency was 27.5 µM (active).

As for `CCC(C)c1cc([N+](=O)[O-])cc([N+](=O)[O-])c1OC(=O)OC(C)C` (stereo not given), the Potency was 38.6 µM (active).

On to `OCCN1CN(CCO)CN(CCO)C1`, for which the “activity change, negative = cytotoxicity” value was 15.4% (inactive).

With `Cn1cnc2ncnc(N)c21`, the “activity change, negative = cytotoxicity” value is 8.45% [at 42.5 µM] (inactive).

Consider `CCCCN(CCCC)CCC(O)c1cc2c(Cl)cc(Cl)cc2c2cc(C(F)(F)F)ccc12` (stereo not given), for which the “activity change, negative = cytotoxicity” value was 0.501% [at 42.5 µM] (inactive).

Consider `CC(C)=CC1CC(C)CCO1` (stereo not given), for which the “activity change, negative = cytotoxicity” value is -5.49% (inactive).

In the case of `CC(=O)O[C@@H]1C[C@@H]2CC[C@@]1(C)C2(C)C`, the “activity change, negative = cytotoxicity” value is -3.94% (inactive).

For `CCCCNc1c(C(=O)OCC)c(C)nc2c1cnn2CC`, the “activity change, negative = cytotoxicity” value was -0.611% [at 42.5 µM] (inactive).

Consider `CCCCCCCCCCCCCCCCCO`, for which the activity change, negative = cytotoxicity was -2.67% [at 19 µM] (inactive).

In the case of `CN(C)CCCN1c2ccccc2Sc2ccc(C(F)(F)F)cc21`, the “activity change, negative = cytotoxicity” value is -6.66% [at 42.5 µM] (inactive).

Take `C[C@]12CC[C@H]3C(=CCc4cc(O)ccc43)[C@@H]1CCC2=O`: the “activity change, negative = cytotoxicity” value is -0.386% (inactive).

As to `CC(C)(c1cc(Br)c(O)c(Br)c1)c1cc(Br)c(O)c(Br)c1`, the Potency entry was “inactive”.

Regarding `O=C1OC(OC(=O)c2cccnc2Nc2cccc(C(F)(F)F)c2)c2ccccc21` (stereo not given), the “activity change, negative = cytotoxicity” value is -8.3% [at 42.5 µM] (inactive).

Take `CC(C)(C)CC(C)(C)c1ccccc1O`: the “activity change, negative = cytotoxicity” value was -10.3% (inactive).

With `NC(=O)c1nc(-c2cccc(-c3cc(F)ccc3OCC(F)(F)C(F)(F)F)c2)n[nH]1`, the “activity change, negative = cytotoxicity” value is -20.4% (inactive).

For `OCCCCl`, the “activity change, negative = cytotoxicity” value is -8.05% (inactive).

On to `c1ccc(Nc2cccc3ccccc23)cc1`, for which the Potency entry is “inactive”.

Take `Brc1ccccn1`: the “activity change, negative = cytotoxicity” value was -5.56% (inactive).

For the molecule `CC(=O)C=O`, the “activity change, negative = cytotoxicity” value is 1.85% (inactive).

Consider `C=C[C@](C)(O)CC[C@@H]1[C@@]2(C)CCCC(C)(C)[C@@H]2CC[C@@]1(C)O`, for which the “activity change, negative = cytotoxicity” value was -15.5% (inactive).

As to `CCCC(CC)CCCCCCCN` (stereo not given), the “activity change, negative = cytotoxicity” value was 11.7% (inactive).

Consider `CC1CCCCN1CCCOC(=O)c1ccc(OC2CCCCC2)cc1` (stereo not given), for which the “activity change, negative = cytotoxicity” value was -20.2% [at 42.5 µM] (inactive).

The values are drawn from PubChem BioAssay (Tox21).
